The results in this text go back to PubChem BioAssay (EPA / NIEHS).

Structures are written as SMILES. Inconclusive results are not listed. Activity calls are given as the source filed them. The calls were made as follows: active = hit-call score of the fitted dose curve at least 0.9, where 1 is the maximum; inconclusive = response in the unintended direction; inactive = score below 0.9.

Experiment [1] addresses bovine Estrogen Receptor (ER), ESR1 (gene 407238) (UniProt P49884). As to the kind of experiment: NVS_NR_bER: NovaScreen (NVS) Nuclear Receptor Binding Assay for bovine Estrogen Receptor (ER) (AID 2283345).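 Also: actives lower the bound radioligand count which means they displace the ER ligand.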 A digest of the protocol:
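Cell-free radioligand binding with bovine uterine membrane extracts, read 18 hours after dosing by scintillation counting. Loss of signal versus DMSO baseline indicates displacement. Primary screen run in duplicate at 25 uM, actives followed in concentration series.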

For experiment [2], the target named is rat Peripheral-type Benzodiazepine Receptor (PBR), Tspo (gene 24230) (UniProt P16257). As to the kind of experiment: NVS_MP_rPBR: NovaScreen (NVS) Membrane Protein Assay for rat Peripheral-type Benzodiazepine Receptor (PBR) (AID 2283335). In outline: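 Rat kidney membranes; radioligand binding with displacement, filter-based scintillation counting, 1 h incubation. Primary screen in duplicate at 25 uM, actives followed in concentration series; loss of binding vs DMSO.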

For experiment [3], the target named is Sodium channel protein type 1 subunit alpha (Rattus norvegicus) (UniProt P04774). The experiment can be described thus: NVS_IC_rNaCh_site2: NovaScreen (NVS) Ion Channel Assay for rat Sodium Channel, Site 2 (NaCh) (AID 2283322).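 Also: hit means loss of radioligand binding signal relative to DMSO so AC50 marks displacement.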 A digest of the protocol:
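Membranes: rat forebrain. Format: competitive radioligand displacement, filter separation, scintillation readout, 1 h exposure. Primary screen in duplicate at 25 uM; actives retested in concentration series.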

Experiment [4] in a line: NVS_IC_rCaBTZCHL: NovaScreen (NVS) Ion Channel Assay for Calcium Channel, Type L, Benzothiazepine Site (CaBTZCHL) (AID 2283337). In outline:
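Radioligand displacement at the benzothiazepine site using rat cortical membranes; bound label measured by filtration and scintillation counting 1.5 h after dosing. Single-point 25 uM in duplicate, then concentration series; DMSO baseline.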

Experiment [5] has as its target rat Neonicotinoid receptor (NNR), Chrna7 (gene 25302) (UniProt Q05941). As to the kind of experiment: NVS_LGIC_rNNR_BungSens: NovaScreen (NVS) Ligand-Gated Ion Channel Assay for rat Neonicotinoid receptor (NNR) (AID 2283315). In outline:
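Radioligand displacement binding on rat cortical membranes, 2.5 h incubation, filtration and scintillation counting. Loss of specific binding fitted relative to DMSO.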

For experiment [6], the target named is Estrogen receptor (Homo sapiens) (UniProt P03372). As to the kind of experiment: NVS_NR_hER: NovaScreen (NVS) Nuclear Receptor Binding Assay for human Estrogen Receptor (ER) (AID 2283348). A digest of the protocol: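 Radioligand competitive displacement binding to estrogen receptor from MCF7 extract, cell-free; 18 h after dosing, scintillation read-out. Primary screen in duplicate at 25 uM; actives followed up in concentration series; loss of signal vs DMSO.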

Experiment [7] deals with human Peripheral-type Benzodiazepine Receptor (PBR), TSPO (gene 706) (UniProt P30536). The experiment can be described thus: NVS_MP_hPBR: NovaScreen (NVS) Membrane Protein Assay for human Peripheral-type Benzodiazepine Receptor (PBR) (AID 2283331).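 Also: hits reduce radioligand binding relative to DMSO baseline.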 In outline:
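Radioligand displacement on human colonic cell membranes, 1 h incubation; bound radioactivity by filtration and scintillation counting. Primary screen in duplicate at 25 uM single concentration, actives followed up in concentration series; loss of binding versus DMSO.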

For experiment [8], the target named is Estrogen receptor (Homo sapiens) (UniProt P03372). The experiment can be described thus: OT_ER_ERaERa_1440: Odyssey Thera (OT) 24-hour HEK293T Protein-Complementation Assay for Estrogen Receptor-alpha/-alpha Homodimer (AID 2283349).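 Also: hits raise fluorescence above DMSO for agonists and antagonists alike.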 In outline: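 HEK293T cells stably expressing the human ER alpha ligand-binding domain (aa 310-547) as a homodimer PCA were dosed for 24 hours. Fluorescence intensity was read by laser scanning cytometry, and gain of signal was fitted relative to DMSO vehicle.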

Experiment [9] shares this target. The experiment can be described thus: OT_ER_ERaERa_0480: Odyssey Thera (OT) 8-hour HEK293T Protein-Complementation Assay for Estrogen Receptor-alpha/-alpha Homodimer (AID 2283351).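 Also: rise in fluorescence from reassembled reporter fragments on ERα LBD homodimer in nucleus or whole cell.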 A digest of the protocol:
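The readout is complementation of fragments fused to the human ER alpha ligand-binding domain (aa 310-547), stably expressed in HEK293T cells. After 8 h of exposure, the increase in nuclear/cytoplasmic fluorescence was measured by laser scanning cytometry and fitted relative to DMSO.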

The target in experiment [10] is Estrogen receptor (Homo sapiens) + Estrogen receptor beta (Homo sapiens) (UniProt P03372+Q92731). The experiment can be described thus: OT_ER_ERaERb_1440: Odyssey Thera (OT) 24-hour HEK293T Protein-Complementation Assay for Estrogen Receptor-alpha/-beta Homodimer (AID 2283356).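 Also: heteromer of ER alpha and ER beta binding domains; hits raise reporter fluorescence and both agonists and antagonists give an increase.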 A digest of the protocol: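 Readout: mean fluorescence intensity in nucleus (agonists) or nucleus plus cytoplasm (antagonists), read by laser scanning cytometer after 24 h compound exposure of HEK293T cells carrying ERα/ERβ LBD fragment-complementation constructs; DMSO baseline.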

The target of experiment [11] is Estrogen receptor beta (Homo sapiens) (UniProt Q92731). As to the kind of experiment: OT_ER_ERbERb_0480: Odyssey Thera (OT) 8-hour HEK293T Protein-Complementation Assay for Estrogen Receptor-beta/-beta Homodimer (AID 2283357).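 Also: active means signal gain over DMSO baseline.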 A digest of the protocol:
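Fluorescence intensity, nuclear for agonists and nuclear plus cytoplasmic for antagonists, was quantified by laser scanning cytometry versus vehicle after 8 h treatment. The cells were HEK293T stably carrying ER beta LBD fragment-complementation partners.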

In experiment [12] the target is Androgen Receptor/SRC-1 Co-activator, AR (gene 367) (UniProt P10275). The experiment can be described thus: OT_AR_ARSRC1_0960: Odyssey Thera (OT) 16-hour HEK293T Protein-Complementation Assay for Androgen Receptor/SRC-1 Co-activator (AID 2283353).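 Also: actives raise the signal above DMSO so potency reflects increased AR and SRC-1 complex.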 In outline: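 HEK293T cells stably expressing AR and SRC-1 fused to Venus YFP fragments, imaged 16 h after dosing. Nuclear/cytoplasmic fluorescence ratio at 488 nm from at least 400 cells per image; gain of signal relative to DMSO.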

The target is the same in experiment [13]. As to the kind of experiment: OT_AR_ARSRC1_0480: Odyssey Thera (OT) 8-hour HEK293T Protein-Complementation Assay for Androgen Receptor/SRC-1 Co-activator (AID 2283354).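 Also: hits raise the complementation signal above DMSO so AC50 marks enhancers.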 A digest of the protocol:
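HEK293T cells stably expressing AR and SRC-1 fused to Venus YFP fragments, imaged 8 h after dosing. Complementation fluorescence scored as nuclear/cytoplasmic ratio at 488 nm in at least 400 cells per image; gain fitted versus DMSO.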

The target of experiment [14] is chimpanzee Androgen Receptor (AR), AR (gene 747460) (UniProt O97775). The experiment can be described thus: NVS_NR_cAR: NovaScreen (NVS) Nuclear Receptor Binding Assay for chimpanzee Androgen Receptor (AR) (AID 2283346).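 Also: radioligand displacement from AR measured by scintillation counting in a cell-free assay; a loss of bound radioligand signal versus DMSO counts as binding.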 A digest of the protocol:
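Radioligand binding to chimpanzee AR expressed in Sf9/Sf21 cells, cell-free, measured 72 h after dosing by lysate-based scintillation counting. Loss of signal vs DMSO; initial duplicate screen at 25 uM, actives retested in concentration series.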

Chain of Estrogen receptor (Homo sapiens) + Estrogen receptor beta (Homo sapiens) (P03372 whole entry, looked up, the tested form may be a part): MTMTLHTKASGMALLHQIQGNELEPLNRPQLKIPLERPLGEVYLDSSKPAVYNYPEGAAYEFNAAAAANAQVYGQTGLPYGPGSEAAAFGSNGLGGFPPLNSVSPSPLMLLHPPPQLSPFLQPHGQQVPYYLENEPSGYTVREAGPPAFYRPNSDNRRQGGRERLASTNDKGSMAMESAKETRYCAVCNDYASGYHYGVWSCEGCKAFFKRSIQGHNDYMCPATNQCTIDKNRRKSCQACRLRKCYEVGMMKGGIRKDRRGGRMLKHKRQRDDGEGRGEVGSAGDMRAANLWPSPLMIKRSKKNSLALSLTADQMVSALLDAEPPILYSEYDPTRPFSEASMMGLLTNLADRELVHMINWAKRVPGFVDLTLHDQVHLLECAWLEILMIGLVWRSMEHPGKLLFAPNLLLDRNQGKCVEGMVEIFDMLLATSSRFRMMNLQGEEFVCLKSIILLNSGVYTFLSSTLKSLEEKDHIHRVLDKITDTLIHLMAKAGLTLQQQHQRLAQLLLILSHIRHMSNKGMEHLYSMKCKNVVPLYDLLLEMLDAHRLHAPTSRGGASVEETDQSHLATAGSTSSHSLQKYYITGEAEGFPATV
Chain of Estrogen receptor (Homo sapiens) + Estrogen receptor beta (Homo sapiens) (Q92731 whole entry, looked up, the tested form may be a part): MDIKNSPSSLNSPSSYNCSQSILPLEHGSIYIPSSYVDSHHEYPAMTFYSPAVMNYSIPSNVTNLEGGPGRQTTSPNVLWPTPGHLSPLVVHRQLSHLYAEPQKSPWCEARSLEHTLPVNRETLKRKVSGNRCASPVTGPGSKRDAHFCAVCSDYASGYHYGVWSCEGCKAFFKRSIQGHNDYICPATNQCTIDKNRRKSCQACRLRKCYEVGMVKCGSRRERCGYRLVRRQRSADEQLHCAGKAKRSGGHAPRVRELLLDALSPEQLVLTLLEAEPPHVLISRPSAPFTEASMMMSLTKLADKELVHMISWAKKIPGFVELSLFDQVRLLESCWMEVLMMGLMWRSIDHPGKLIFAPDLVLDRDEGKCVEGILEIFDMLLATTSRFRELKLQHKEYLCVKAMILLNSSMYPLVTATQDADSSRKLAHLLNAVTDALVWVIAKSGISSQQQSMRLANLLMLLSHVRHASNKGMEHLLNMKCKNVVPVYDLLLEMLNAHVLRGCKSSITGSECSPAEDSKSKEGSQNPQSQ
Chain of Estrogen receptor (Homo sapiens) (P03372 whole entry, looked up, the tested form may be a part): as the sequence (P03372 whole entry, looked up, the tested form may be a part) above
Chain of bovine Estrogen Receptor (ER), ESR1 (gene 407238) (P49884 whole entry, looked up): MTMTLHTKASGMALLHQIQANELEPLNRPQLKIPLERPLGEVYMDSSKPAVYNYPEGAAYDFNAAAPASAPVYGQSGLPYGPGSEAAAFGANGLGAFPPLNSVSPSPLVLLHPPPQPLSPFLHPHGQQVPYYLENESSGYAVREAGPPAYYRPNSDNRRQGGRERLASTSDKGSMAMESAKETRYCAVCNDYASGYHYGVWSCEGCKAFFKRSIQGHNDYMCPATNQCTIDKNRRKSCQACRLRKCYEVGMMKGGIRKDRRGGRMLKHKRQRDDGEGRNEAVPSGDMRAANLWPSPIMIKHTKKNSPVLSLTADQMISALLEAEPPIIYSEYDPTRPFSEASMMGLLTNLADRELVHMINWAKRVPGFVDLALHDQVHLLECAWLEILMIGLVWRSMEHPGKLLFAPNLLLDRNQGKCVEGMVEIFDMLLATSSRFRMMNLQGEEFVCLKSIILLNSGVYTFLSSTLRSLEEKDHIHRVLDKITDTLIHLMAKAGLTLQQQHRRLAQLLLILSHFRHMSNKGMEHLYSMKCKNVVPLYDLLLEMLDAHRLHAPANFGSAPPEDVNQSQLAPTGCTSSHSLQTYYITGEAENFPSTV
Chain of Estrogen receptor beta (Homo sapiens) (Q92731 whole entry, looked up, the tested form may be a part): as the sequence (Q92731 whole entry, looked up, the tested form may be a part) above
Chain of rat Peripheral-type Benzodiazepine Receptor (PBR), Tspo (gene 24230) (P16257 whole entry, looked up): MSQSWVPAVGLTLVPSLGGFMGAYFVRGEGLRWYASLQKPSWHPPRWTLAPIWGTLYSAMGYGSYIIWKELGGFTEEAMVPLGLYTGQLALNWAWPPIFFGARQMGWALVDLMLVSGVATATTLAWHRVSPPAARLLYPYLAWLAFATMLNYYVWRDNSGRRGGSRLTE
Chain of Androgen Receptor/SRC-1 Co-activator, AR (gene 367) (P10275 whole entry, looked up, the tested form may be a part): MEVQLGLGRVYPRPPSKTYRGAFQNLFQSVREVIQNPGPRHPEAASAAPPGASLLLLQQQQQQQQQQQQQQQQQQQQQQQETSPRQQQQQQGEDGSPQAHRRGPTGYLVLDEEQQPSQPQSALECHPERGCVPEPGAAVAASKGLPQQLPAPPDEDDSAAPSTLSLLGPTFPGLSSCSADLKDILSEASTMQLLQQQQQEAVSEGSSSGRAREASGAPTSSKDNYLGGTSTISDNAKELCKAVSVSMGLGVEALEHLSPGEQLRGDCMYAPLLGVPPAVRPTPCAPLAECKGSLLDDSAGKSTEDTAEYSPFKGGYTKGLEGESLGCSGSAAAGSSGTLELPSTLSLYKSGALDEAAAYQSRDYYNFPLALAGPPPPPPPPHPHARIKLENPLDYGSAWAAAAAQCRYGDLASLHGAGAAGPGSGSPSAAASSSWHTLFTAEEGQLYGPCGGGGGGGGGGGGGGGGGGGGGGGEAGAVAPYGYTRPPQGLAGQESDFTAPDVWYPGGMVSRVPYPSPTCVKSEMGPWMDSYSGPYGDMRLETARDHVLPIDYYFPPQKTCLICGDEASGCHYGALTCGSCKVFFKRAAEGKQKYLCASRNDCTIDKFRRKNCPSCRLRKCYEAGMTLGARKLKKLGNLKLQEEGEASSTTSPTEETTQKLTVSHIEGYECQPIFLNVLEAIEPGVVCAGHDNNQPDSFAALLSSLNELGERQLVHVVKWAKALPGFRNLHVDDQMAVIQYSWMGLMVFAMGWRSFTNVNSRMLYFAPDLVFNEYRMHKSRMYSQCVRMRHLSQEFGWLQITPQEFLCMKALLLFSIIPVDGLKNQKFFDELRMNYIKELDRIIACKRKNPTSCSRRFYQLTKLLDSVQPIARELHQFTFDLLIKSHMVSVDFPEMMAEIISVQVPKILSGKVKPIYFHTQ
Chain of chimpanzee Androgen Receptor (AR), AR (gene 747460) (O97775 whole entry, looked up): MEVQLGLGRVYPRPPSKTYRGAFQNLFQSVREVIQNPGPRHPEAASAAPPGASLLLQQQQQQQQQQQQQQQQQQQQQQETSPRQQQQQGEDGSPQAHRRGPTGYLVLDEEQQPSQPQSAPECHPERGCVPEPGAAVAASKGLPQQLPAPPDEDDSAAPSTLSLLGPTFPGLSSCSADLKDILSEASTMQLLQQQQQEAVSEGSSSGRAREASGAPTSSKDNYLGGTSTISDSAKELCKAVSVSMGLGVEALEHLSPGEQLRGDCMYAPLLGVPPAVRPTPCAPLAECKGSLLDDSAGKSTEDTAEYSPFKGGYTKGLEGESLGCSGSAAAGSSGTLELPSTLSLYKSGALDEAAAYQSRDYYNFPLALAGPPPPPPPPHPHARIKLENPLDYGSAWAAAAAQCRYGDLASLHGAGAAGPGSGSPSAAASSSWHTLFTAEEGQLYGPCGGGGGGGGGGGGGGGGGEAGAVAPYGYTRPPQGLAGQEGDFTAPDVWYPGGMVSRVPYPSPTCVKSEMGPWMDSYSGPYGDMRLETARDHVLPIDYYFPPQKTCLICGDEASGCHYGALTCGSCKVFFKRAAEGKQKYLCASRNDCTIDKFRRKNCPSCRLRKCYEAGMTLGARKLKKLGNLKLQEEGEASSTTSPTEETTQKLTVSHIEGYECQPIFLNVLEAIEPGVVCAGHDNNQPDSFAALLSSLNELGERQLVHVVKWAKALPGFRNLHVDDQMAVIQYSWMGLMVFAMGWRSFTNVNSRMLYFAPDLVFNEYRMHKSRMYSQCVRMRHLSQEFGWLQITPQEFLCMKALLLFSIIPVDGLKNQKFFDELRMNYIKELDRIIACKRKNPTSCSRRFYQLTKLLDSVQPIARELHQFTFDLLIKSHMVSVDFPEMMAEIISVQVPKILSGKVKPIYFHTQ
Chain of human Peripheral-type Benzodiazepine Receptor (PBR), TSPO (gene 706) (P30536 whole entry, looked up): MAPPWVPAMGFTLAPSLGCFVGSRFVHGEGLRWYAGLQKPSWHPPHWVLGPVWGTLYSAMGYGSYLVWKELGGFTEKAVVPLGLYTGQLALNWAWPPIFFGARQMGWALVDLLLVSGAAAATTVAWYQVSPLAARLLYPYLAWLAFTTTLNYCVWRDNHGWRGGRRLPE
Chain of rat Neonicotinoid receptor (NNR), Chrna7 (gene 25302) (Q05941 whole entry, looked up): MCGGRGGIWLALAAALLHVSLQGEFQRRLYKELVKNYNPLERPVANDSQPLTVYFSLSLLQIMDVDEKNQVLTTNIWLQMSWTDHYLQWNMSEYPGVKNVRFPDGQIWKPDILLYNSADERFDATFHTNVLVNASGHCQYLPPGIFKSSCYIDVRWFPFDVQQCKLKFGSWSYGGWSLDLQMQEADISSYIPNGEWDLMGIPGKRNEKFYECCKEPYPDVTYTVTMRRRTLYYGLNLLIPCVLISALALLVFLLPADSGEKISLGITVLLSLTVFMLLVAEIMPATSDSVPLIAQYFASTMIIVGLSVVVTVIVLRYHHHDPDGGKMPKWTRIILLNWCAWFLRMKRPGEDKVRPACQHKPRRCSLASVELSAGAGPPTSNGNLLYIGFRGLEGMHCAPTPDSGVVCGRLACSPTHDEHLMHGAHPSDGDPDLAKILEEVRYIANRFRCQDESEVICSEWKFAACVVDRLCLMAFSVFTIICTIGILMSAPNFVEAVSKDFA

Regarding `C=CC(=O)OCC(O)COc1ccccc1` (centres undefined), the compound was classed as inactive in [1].

On to `CCCCCCCCCCC(CO)CCCCCCCC` (centres undefined), for which the compound was classed as inactive in experiment [2].

In the case of `O=C(O)C[C@H](O)C[C@H](O)/C=C/c1c(C2CC2)nc2ccccc2c1-c1ccc(F)cc1`, the half-maximal activity concentration (AC50) (usually the concentration giving half of the maximal activity seen) in experiment [3] is 3.55 µM (active).

For the compound `O=P(c1ccccc1)(c1ccccc1)c1ccccc1`, in [3], the half-maximal activity concentration (AC50) is 8.17 µM (active). For the same compound, the outcome in experiment [4] was inactive.

Turning to `CSc1nnc(C(C)(C)C)c(=O)[nH]1`, the outcome in experiment [5] was inactive.

In the case of `Nc1cccc(S(=O)(=O)c2cccc(N)c2)c1`, the compound was classed as inactive in experiment [1].

For the compound `O=C=NC1CCC(CC2CCC(N=C=O)CC2)CC1` (centres undefined), the half-maximal activity concentration (AC50) in experiment [3] was 4.47 µM (active).

In the case of `CC1=CCC2C(C1)C2(C)C` (centres undefined), the outcome in experiment [1] and in [6] was inactive.

As to `c1cc(C(c2ccc(OCC3CO3)cc2)c2ccc(OCC3CO3)cc2)ccc1OCC1CO1` (centres undefined), the outcome in experiment [1] and in experiment [6] was inactive.

With `CCCc1c(OCCCOc2ccc(OCC(=O)O)cc2)ccc(C(C)=O)c1O`, the result in experiment [1] was inactive.

Take `CCN(CC)c1ccc2c(-c3ccccc3C(=O)O)c3ccc(=[N+](CC)CC)cc-3oc2c1`: the concentration at half-maximal activity (AC50) was 16.8 µM (active) in [7]; 13.2 µM (active) in experiment [2]; 12.2 µM (active) in [8]; 12.2 µM (active) in [9]; 12 µM (active) in [10]; 12.2 µM (active) in experiment [11].

With `CNCCCC12CCC(c3ccccc31)c1ccccc12`, the compound was classed as inactive in experiment [1] and in experiment [6].

With `NNc1nc(-c2ccc(N)cc2)cs1`, the compound was classed as inactive in [1] and in experiment [6].

In the case of `O=C1c2ccccc2C(=O)N1SC1CCCCC1`, the compound was called inactive in experiment [6], in [8], in experiment [9] and in [11].

Turning to `CC(=O)OCCC(C)CC(C)(C)C` (centres undefined), the call in experiment [8] and in [9] was inactive.

Consider `CCCC(=O)c1cc(O)c(O)cc1O`, for which, in experiment [6], the half-maximal activity concentration (AC50) is 7.55 µM (active).

Consider `BrC1CCC(Br)C(Br)CCC(Br)C(Br)CCC1Br` (centres undefined), for which the outcome in [8], in [9], in experiment [13] and in experiment [11] was inactive. The AC50 in experiment [12] is 19.6 µM (active); in experiment [10], 60.4 µM (active).

For the compound `CCCCCCCCC`, the call in experiment [8], in [9], in experiment [10] and in experiment [11] was inactive.

With `COC(=O)C1=C(C)NC(C)=C(C(=O)OCCN(C)Cc2ccccc2)C1c1cccc([N+](=O)[O-])c1` (centres undefined), the AC50 in experiment [6] was 9.13 µM (active).

For `C=CC(C)(O)CCC=C(C)CCC=C(C)C` (centres undefined), the compound was classed as inactive in experiment [14] and in experiment [11].

Turning to `CCCCCCCCC=O`, the outcome in experiment [1], in experiment [6], in experiment [8], in experiment [9], in experiment [10] and in experiment [11] was inactive.

On to `O=C(COc1ccc(Cl)cc1)N1CCN(Cc2ccc3c(c2)OCO3)CC1`, for which the outcome in experiment [6] was inactive.

With `CCCCc1ccc(N)cc1`, the compound was classed as inactive in [8], in experiment [9] and in experiment [11]. For the same compound, the concentration at half-maximal activity (AC50) in experiment [10] was 39.6 µM (active).
